Screen size: about 5,500 compounds; about 2,000 (36%) were called active. About 18% were inconclusive and are not listed. Rule as the data show it: active = normalized growth mostly below about 0.91 (no sharp cut-off); inconclusive = no clear call, values can overlap the other calls; inactive = mostly above about 0.92. This is one part of the list.
Assay: chemical genetic growth profiling, strain panel (AID 1159580);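 also: tested at 20 µM; growth read once vehicle control cultures reached saturation at 30 °C; 1 = growth at the plate median or of vehicle wells; lower values mean less growth of the strain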
Details: growth OD

Measured: normalized growth

CCCCCCCCCc1ccc(O)cc1
inactive: S. cerevisiae deletion strains, locus YKL068W, active compounds read low 0.964 | S. cerevisiae deletion strains, locus YOL012C, strain htz1 0.624 | S. cerevisiae deletion strains, locus YPR141C, strain kar3, active compounds read low 0.992
active: S. cerevisiae deletion strains, locus YJR075W, strain HOC1, active compounds read low 0.256 | S. cerevisiae deletion strains, locus YKL009W, strain mrt4, active compounds read low 0.616 | S. cerevisiae deletion strains, locus YKL085W, strain MDH1 (second series), active compounds read low 0.311 | S. cerevisiae deletion strains, locus YKL085W, strain MDH1, active compounds read low 0.311 | S. cerevisiae deletion strains, locus YKL160W, strain elf1, active compounds read low 0.0913 | S. cerevisiae deletion strains, locus YKL190W, strain CNB1, active compounds read low 0.139 | S. cerevisiae deletion strains, locus YKR001C, strain vps1, active compounds read low 0.352 | S. cerevisiae deletion strains, locus YKR026C, strain gcn3, active compounds read low 0.0658 | S. cerevisiae deletion strains, locus YKR091W, strain srl3, active compounds read low 0.0785 | S. cerevisiae deletion strains, locus YLL001W, strain dnm1, active compounds read low 0.0778 | S. cerevisiae deletion strains, locus YLL026W, active compounds read low 0.0571 | S. cerevisiae deletion strains, locus YLL041C, strain sdh2, active compounds read low 0.0651 | S. cerevisiae deletion strains, locus YLR027C, strain aat2, active compounds read low 0.0531 | S. cerevisiae deletion strains, locus YLR039C, strain RIC1, active compounds read low 0.106 | S. cerevisiae deletion strains, locus YLR058C, strain SHM2, active compounds read low 0.136 | S. cerevisiae deletion strains, locus YLR102C, strain apc9, active compounds read low 0.901 | S. cerevisiae deletion strains, locus YLR113W, strain HOG1, active compounds read low 0.117 | S. cerevisiae deletion strains, locus YLR221C, strain rsa3, active compounds read low 0.0526 | S. cerevisiae deletion strains, locus YLR258W, strain gsy2, active compounds read low 0.062 | S. cerevisiae deletion strains, locus YLR262C, strain YPT6 (second series), active compounds read low 0.0891 | S. cerevisiae deletion strains, locus YLR262C, strain YPT6, active compounds read low 0.139 | S. cerevisiae deletion strains, locus YLR268W, strain sec22, active compounds read low 0.74 | S. cerevisiae deletion strains, locus YLR320W, strain mms22, active compounds read low 0.071 | S. cerevisiae deletion strains, locus YLR330W, strain CHS5, active compounds read low 0.321 | S. cerevisiae deletion strains, locus YLR342W, strain FKS1 (second series), active compounds read low 0.102 | S. cerevisiae deletion strains, locus YLR342W, strain FKS1, active compounds read low 0.0664 | S. cerevisiae deletion strains, locus YLR357W, strain rsc2, active compounds read low 0.148 | S. cerevisiae deletion strains, locus YLR370C, strain arc18, active compounds read low 0.0667 | S. cerevisiae deletion strains, locus YLR371W, strain rom2, active compounds read low 0.622 | S. cerevisiae deletion strains, locus YLR384C, strain iki3, active compounds read low 0.0786 | S. cerevisiae deletion strains, locus YLR418C, strain cdc73, active compounds read low 0.323 | S. cerevisiae deletion strains, locus YML016C, strain PPZ1, active compounds read low 0.191 | S. cerevisiae deletion strains, locus YML032C, strain rad52, active compounds read low 0.497 | S. cerevisiae deletion strains, locus YML120C, strain ndi1, active compounds read low 0.0538 | S. cerevisiae deletion strains, locus YML124C, strain tub3, active compounds read low 0.908 | S. cerevisiae deletion strains, locus YMR058W, strain fet3, active compounds read low 0.0622 | S. cerevisiae deletion strains, locus YMR078C, strain ctf18, active compounds read low 0.611 | S. cerevisiae deletion strains, locus YMR125W, strain sto1, active compounds read low 0.0742 | S. cerevisiae deletion strains, locus YMR129W, active compounds read low 0.0704 | S. cerevisiae deletion strains, locus YMR205C, strain PFK2, active compounds read low 0.0794 | S. cerevisiae deletion strains, locus YMR223W, strain ubp8, active compounds read low 0.558 | S. cerevisiae deletion strains, locus YMR231W, strain pep5, active compounds read low 0.0903 | S. cerevisiae deletion strains, locus YMR263W, strain SAP30, active compounds read low 0.099 | S. cerevisiae deletion strains, locus YMR307W, strain GAS1, active compounds read low 0.121 | S. cerevisiae deletion strains, locus YNL067W, strain RPL9B, active compounds read low 0.254 | S. cerevisiae deletion strains, locus YNL071W, strain lat1, active compounds read low 0.0615 | S. cerevisiae deletion strains, locus YNL128W, strain TEP1, active compounds read low 0.119 | S. cerevisiae deletion strains, locus YNL153C, strain GIM3, active compounds read low 0.117 | S. cerevisiae deletion strains, locus YNL183C, strain NPR1, active compounds read low 0.00185 | S. cerevisiae deletion strains, locus YNL209W, strain ssb2, active compounds read low 0.0648 | S. cerevisiae deletion strains, locus YNL233W, strain BNI4, active compounds read low 0.0815 | S. cerevisiae deletion strains, locus YNL248C, strain rpa49, active compounds read low 0.076 | S. cerevisiae deletion strains, locus YNL250W, strain rad50, active compounds read low 0.734 | S. cerevisiae deletion strains, locus YNL271C, strain bni1, active compounds read low 0.749 | S. cerevisiae deletion strains, locus YNL298W, strain CLA4, active compounds read low 0.437 | S. cerevisiae deletion strains, locus YNL307C, strain MCK1, active compounds read low 0.292 | S. cerevisiae deletion strains, locus YNL322C, strain KRE1 (second series), active compounds read low 0.11 | S. cerevisiae deletion strains, locus YNL322C, strain KRE1, active compounds read low 0.167 | S. cerevisiae deletion strains, locus YNR049C, strain mso1, active compounds read low 0.0733 | S. cerevisiae deletion strains, locus YNR052C, strain pop2, active compounds read low 0.538 | S. cerevisiae deletion strains, locus YOL006C, strain TOP1, active compounds read low 0.217 | S. cerevisiae deletion strains, locus YOL147C, strain pex11, active compounds read low 0.444 | S. cerevisiae deletion strains, locus YOR001W, strain rrp6, active compounds read low 0.0626 | S. cerevisiae deletion strains, locus YOR061W, strain CKA2, active compounds read low 0.102 | S. cerevisiae deletion strains, locus YOR069W, strain VPS5, active compounds read low 0.217 | S. cerevisiae deletion strains, locus YOR070C, strain gyp1, active compounds read low 0.063 | S. cerevisiae deletion strains, locus YOR080W, strain dia2, active compounds read low 0.0669 | S. cerevisiae deletion strains, locus YOR083W, strain WHI5, active compounds read low 0.0608 | S. cerevisiae deletion strains, locus YOR106W, strain vam3, active compounds read low 0.0604 | S. cerevisiae deletion strains, locus YOR136W, strain idh2, active compounds read low 0.758 | S. cerevisiae deletion strains, locus YOR144C, strain elg1, active compounds read low 0.553 | S. cerevisiae deletion strains, locus YOR184W, strain ser1, active compounds read low 0.506 | S. cerevisiae deletion strains, locus YOR231W, strain MKK1, active compounds read low 0.101 | S. cerevisiae deletion strains, locus YOR265W, strain rbl2, active compounds read low 0.0564 | S. cerevisiae deletion strains, locus YOR270C, strain vph1, active compounds read low 0.102 | S. cerevisiae deletion strains, locus YOR290C, strain snf2, active compounds read low 0.0652 | S. cerevisiae deletion strains, locus YOR316C, strain cot1, active compounds read low 0.799 | S. cerevisiae deletion strains, locus YPL051W, strain arl3, active compounds read low 0.0626 | S. cerevisiae deletion strains, locus YPL055C, strain LGE1, active compounds read low 0.1 | S. cerevisiae deletion strains, locus YPL078C, strain atp4, active compounds read low 0.0621 | S. cerevisiae deletion strains, locus YPL106C, strain sse1, active compounds read low 0.0816 | S. cerevisiae deletion strains, locus YPL240C, strain hsp82, active compounds read low 0.0552 | S. cerevisiae deletion strains, locus YPL241C, strain CIN2, active compounds read low 0.219 | S. cerevisiae deletion strains, locus YPL256C, strain CLN2, active compounds read low 0.109 | S. cerevisiae deletion strains, locus YPR119W, strain clb2, active compounds read low 0.67 | S. cerevisiae deletion strains, locus YPR163C, strain tif3, active compounds read low 0.86 | S. cerevisiae deletion strains, locus YPR167C, strain met16, active compounds read low 0.655 | S. cerevisiae deletion strains, strain wtn01, active compounds read low 0.813 | S. cerevisiae strains, strain wild type, active compounds read low 0.112
